# Bioassay records deposited in PubChem by Sanford-Burnham Center for Chemical Genomics.
# Peg3 prom inh – Peg3 promoter-driven luciferase inhibitors, primary screen, cell-based, HeLa, luciferase luminescence; HeLa PEG-Prom luciferase reporter, overnight; inhibition, % at 20 µM; 1.7% of 360,000 active; AID 588405, 2011;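 active means inhibition of at least 50% at 20 µM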
# TWEAK-Fn14 inh – inhibitors of TWEAK-Fn14 signaling, primary screen, luciferase reporter cells, uHTS. TWEAK-stimulated Fn14 reporter cells, luciferase luminescence, 8 h. inhibition, % at 10 µM. 2% of 360,000 active. AID 1159606, 2016; in the data active means inhibition above about 50%
# CF NFkB inh – inhibitors of PAF-induced NF-kB signaling, primary screen, cell-based, GFP fluorescence, uHTS. 0.86% of 360,000 active. KKLEB NF-kB-GFP reporter, GFP fluorescence overnight. inhibition, % at 5 µM;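 active means at least 50% inhibition at 5 µM, scaled per plate between neutral and stimulator controls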;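 further: PAF is a Pseudomonas aeruginosa culture filtrate used as stimulus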
# TROY signal inh – inhibitors of TROY-driven NF-kB signaling, primary screen, Q293 LMP1-TROYcd cells, NF-kB luciferase, uHTS; inhibition, % at 10 µM; Q293 LMP1-TROYcd NF-kB luciferase reporter, 4 h; 0.98% of 360,000 active;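 active means compounds whose plate-normalised and pattern-corrected inhibition of the luciferase reporter signal at the single screening dose is 50% or more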
# HIF-2a block – HIF-2a reporter inhibitors, primary screen, luminescence, 786-0 RCC cells | 786-0 RCC cells HIF-2a reporter, luciferase luminescence, overnight | 0.72% of 360,000 active | inhibition, % at 18.8 µM;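 active means inhibition of the luminescence signal of 40% or more relative to plate controls, in a single-dose primary screen at 18.75 µM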
# KKLEB cytotox – cytotoxicity in KKLEB CF airway cells, primary screen, cytotoxicity control for CF NF-kB inhibitor project, cell-based, uHTS, fluorescence assay plates. KKLEB CF airway cells viability, ATPlite luminescence, overnight; stronger effect = lower value; cells stimulated with P. aeruginosa culture filtrate. activity change (cytotoxicity), % at 5 µM. 0.36% of 360,000 active. AID 602141, 2011;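 active means corrected activity change at or below -50% at 5 µM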
# CF NFkB inh conf – inhibitors of PAF-induced NF-kB signaling, retest, confirmation, cell-based, GFP fluorescence, single concentration; shares compounds with CF NFkB inh; KKLEB CF airway cells, overnight; inhibition, % at 5 µM; 64% of 1,300 active; in the data active means inhibition above about 40%;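 further: stimulus PAF is a Pseudomonas aeruginosa filtrate and not platelet activating factor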
# Hits are given with their value; – = inactive; · = no result given. Sampled rows, rich in hits. Any-hit rate of the full collection: about 4%.
SMILES,Peg3 prom inh,TWEAK-Fn14 inh,CF NFkB inh,TROY signal inh,HIF-2a block,KKLEB cytotox,CF NFkB inh conf
COc1ccc(Cc2nnc(SCC(=O)Nc3c(C)cccc3C)[nH]c2=O)cc1,–,–,–,–,–,–,·
CCN1CCN(Cc2ccc(NC(=O)c3ccc(C)c(NC(=O)c4csc(-c5ccncc5)n4)c3)cc2C(F)(F)F)CC1,–,–,71,–,–,–,46
COc1ccc(CNc2oc(COc3ccc(Cl)cc3)nc2C#N)cc1,–,–,–,–,–,–,·
CCOC(=O)C1=C(CC)Nc2ccccc2N=C1NC(=O)c1oc2ccccc2c1C,64,–,76,–,–,–,95
CCN1CCN(Cc2ccc(NC(=O)c3ccc(C)c(NC(=O)c4ccno4)c3)cc2C(F)(F)F)CC1,–,–,56,–,–,–,69
CC(NC(=O)Cn1cccc1)c1ccccc1 (configuration not stated),–,–,–,–,–,–,·
Cc1cccnc1CCNCc1c(C(=O)N2C[C@@H](C)O[C@@H](C)C2)nc2ccc(Cl)cn12,–,–,–,–,–,–,·
O=C(C(c1ccccc1)C(O)c1ccccc1)N1CCOCC1 (configuration not stated),–,–,–,–,–,–,·
CC(=O)Nc1ccc(C(=O)N2CCCC(c3cc(C(=O)Nc4ccccc4)no3)C2)cc1 (configuration not stated),–,–,–,–,–,–,·
O=C(Nc1ccc(NS(=O)(=O)c2ccccc2)cc1)c1ccc(Cl)cc1,–,–,–,–,–,–,·
Cc1ccc([C@@H]2CC=C(C(=O)O)[C@H](c3ccc(C(C)(C)C)cc3)N2S(=O)(=O)c2ccc(C)cc2)cc1,–,52,51,65,–,–,–
O=C(Nc1cccc2[nH]ncc12)c1ccc(F)cc1,–,59,79,–,–,–,93
CC1(Cc2ccc(Cl)cc2)C(=O)Nc2c(Cl)cccc21 (configuration not stated),–,–,–,–,–,–,·
O=C(NC(=S)Nc1cccc2[nH]ncc12)c1ccccc1,–,–,62,–,–,–,–
Cc1ccc(S(=O)(=O)N2[C@@H](c3ccc(C(C)(C)C)cc3)C(C(=O)O)=CC[C@H]2c2ccc(C(C)C)cc2)cc1,–,94,62,87,–,–,53
COc1cccc(CSC(C(=O)O)c2ccccc2)c1 (configuration not stated),–,–,–,–,–,–,·
C[C@H]1CN([C@@H](C)CO)C(=O)c2cc(Br)cnc2O[C@@H]1CN(C)S(=O)(=O)c1ccccc1,–,–,–,–,–,–,·
CCOc1ccc(S(=O)(=O)NC(C)C(=O)NCc2ccc3c(c2)OCO3)cc1 (configuration not stated),–,–,–,–,–,–,·
COC(=O)C1=C(C)N(Cc2ccc(C)cc2)C(=O)/C1=C\c1ccc(O)c(OC)c1,–,–,–,–,–,–,·
O=C(Nc1ccc(Cl)cc1)c1nc[nH]c1C(=O)NCCCCNC(=O)c1[nH]cnc1C(=O)Nc1ccc(Cl)cc1,80,–,79,–,–,–,102
O=C(NCc1ccccc1)C(c1ccc(C(F)(F)F)cc1)n1c(=O)c(-c2cc3ccccc3[nH]2)nc2ccccc21 (configuration not stated),·,·,·,·,–,·,·
Cc1nnc(NC(=O)c2ccc(N3CCCC3=O)cc2)s1,–,–,–,–,–,–,·
NC(CCc1ccccc1)c1csc(Nc2ccc(C(=O)NCCO)cc2)n1 (configuration not stated),–,–,–,–,–,–,·
CN1C(=O)[C@H]2[C@@H](c3ccc(C(F)(F)F)cc3)N[C@]3(CCCN(Cc4cccn4C)C3=O)[C@H]2C1=O,–,–,–,–,–,–,·
O=C(O)c1ccc(C(=O)C(=O)c2ccccc2)cc1,–,–,–,–,–,–,·
SMILES,Peg3 prom inh,TWEAK-Fn14 inh,CF NFkB inh,TROY signal inh,HIF-2a block,KKLEB cytotox,CF NFkB inh conf
O=[N+]([O-])c1ccc(NC(=S)NCCc2ccc(F)cc2)cc1,–,66,50,–,–,–,66
C[C@@H](NC(=O)Cn1ccc(NC(=O)OCc2ccccc2)nc1=O)c1cccc2ccccc12,–,–,–,–,–,–,·
Nc1cccc2c1C(=O)N(C(=O)/C=C/c1cccc(Br)c1)C2=O,54,53,56,–,–,–,–
CCOc1ccc(NCc2cc3c(C(C)(C)C)nn(-c4ccccc4)c3[nH]c2=O)cc1,–,–,55,–,–,–,73
CCOC(=O)c1c(C)nsc1NC(=O)C1(C)CCN1C(=O)CC (configuration not stated),–,–,–,–,–,–,·
O=C(CCC1COc2ccccc2O1)Nc1ccc(Cl)cn1 (configuration not stated),–,–,60,–,–,–,48
O=C(NCc1cccnc1)c1ccc(Cn2c(=S)[nH]c3ccc(Br)cc3c2=O)cc1,–,–,52,–,–,–,–
O=C(O)c1ccc2ncc(NC(=O)c3ccc(F)cc3)c(=O)n2c1,–,–,–,–,–,–,·
COc1ccc(-c2[nH]n(-c3ccc([N+](=O)[O-])cc3)c(=O)c2C=NCc2ccccc2)cc1,–,–,50,–,–,–,–
c1ccc(Nc2nc(-c3ccncc3)cs2)cc1,–,–,–,–,–,–,·
N#Cc1ccc(C(=O)N2CCC3CC2c2cc(N4CCCCC4)ccc23)cc1 (configuration not stated),–,–,–,–,–,–,·
CCCCNc1c(-c2cccc(-c3ccc(OC)cc3)c2)nc2ccc(C)cn12,69,–,68,–,–,–,91
N#Cc1c(C(F)(F)F)cc(=O)[nH]c1SCC(=O)O,–,–,–,–,–,–,·
Nc1cccc2c1C(=O)N(C(=O)/C=C/c1cccc(F)c1)C2=O,80,70,52,–,–,–,–
C=C(C(=O)c1ccccc1)C(C)C(=C)C(=O)c1ccccc1,104,94,57,–,91,–,–
CCN(CCCc1ccccc1)CCCc1ccccc1,–,–,54,–,–,–,–
CCCCNC(=S)N(C)/N=C/c1ccc(OCC(=O)Nc2ccc(OC)cc2)c(OC)c1,–,–,54,–,–,–,–
COc1ccc(NS(=O)(=O)c2cccc(NC(=O)CCC(=O)c3cccs3)c2)cc1,–,–,–,–,–,–,·
Cc1ccc(-c2cccc(C(=O)NCc3ccccc3)n2)c2ccccc12,–,–,53,–,–,–,–
O=C(CSc1n[nH]c(=O)n1C1CC1)Nc1ccccc1,–,–,–,–,–,–,·
